The source of these data is the supplement of paper PMC9023506.

Where a name gives a salt, the structure may show the parent alone.

The test system of this assay is Danio rerio larvae (5 dpf). Put plainly: excitability to 1-s acoustic pulses, difference vs DMSO (percentage points (treated minus DMSO)); higher = more of the behaviour than the DMSO vehicle control. To be noted: 10 µM; exposure time: 3 h pre-incubation + 3 h imaging. How it is done:
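5-dpf wild-type zebrafish larvae were imaged in 96-well plates. They were treated with 190 Tocris FDA-approved drugs at 10 µM (1 µl/ml DMSO) for 3 h before and 3 h during imaging at 28.5 °C, 48 larvae per drug. Automated image analysis gave % time moving and optomotor responses. Values are drug group mean minus DMSO vehicle mean (n=844), in percentage points, for 10 behaviours.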
For the compound `CC(C)Nc1cccnc1N1CCN(C(=O)c2cc3cc(NS(C)(=O)=O)ccc3[nH]2)CC1` [Delavirdine mesylate], the “excitability to 1-s acoustic pulses” value is 0.884.

For the compound `O=C(O[C@@H]1C[C@@H]2C[C@H]3C[C@H](C1)N2CC3=O)c1c[nH]c2ccccc12` [Dolasetron mesylate], the “excitability to 1-s acoustic pulses” value came out at 9.61. In the case of `Cc1c(-c2ccc(O)cc2)n(Cc2ccc(OCCN3CCCCCC3)cc2)c2ccc(O)cc12` [Bazedoxifene acetate], the “excitability to 1-s acoustic pulses” value is 16. Regarding `CCCCNc1cc(C(=O)O)cc(S(N)(=O)=O)c1Oc1ccccc1` [Bumetanide], the “excitability to 1-s acoustic pulses” value came to 3.02. With `C#C[C@]1(O)CC[C@H]2[C@@H]3CCC4=CC(=O)CC[C@@H]4[C@H]3CC[C@@]21CC` [Levonorgestrel] the figure was 1.14. Turning to `CN[C@H]1CC[C@@H](c2ccc(Cl)c(Cl)c2)c2ccccc21` [Sertraline hydrochloride], the “excitability to 1-s acoustic pulses” value amounted to 8.5. With `Nc1cc(N2CCCCC2)nc(N)[n+]1[O-]` [Minoxidil], the “excitability to 1-s acoustic pulses” value was 1.

Regarding `Cn1cnc([N+](=O)[O-])c1Sc1ncnc2[nH]cnc12` [Azathioprine], the “excitability to 1-s acoustic pulses” value was -0.039. With `O=C1CCc2ccc(OCCCCN3CCN(c4cccc(Cl)c4Cl)CC3)cc2N1` [Aripiprazole] the figure was 16.5; with `OC(c1cc(C(F)(F)F)nc2c(C(F)(F)F)cccc12)C1CCCCN1` (stereo not given) [Mefloquine hydrochloride], 14. As to `C[C@@H](O[C@H]1OCCN(Cc2n[nH]c(=O)[nH]2)[C@H]1c1ccc(F)cc1)c1cc(C(F)(F)F)cc(C(F)(F)F)c1` [Aprepitant], the “excitability to 1-s acoustic pulses” value was found to be 8.09. Under `O=C(O)CCCc1ccccc1` [Sodium 4-Phenylbutyrate] stands 2.04; under `N#C[C@@H]1C[C@@H]2C[C@@H]2N1C(=O)[C@@H](N)C12CC3CC(CC(O)(C3)C1)C2` [Saxagliptin hydrochloride], 2.82. With `CO[C@H]1/C=C/O[C@@]2(C)Oc3c(C)c(O)c4c(O)c(c5c(nc6cc(C)ccn65)c4c3C2=O)NC(=O)/C(C)=C\C=C\[C@H](C)[C@H](O)[C@@H](C)[C@@H](O)[C@@H](C)[C@H](OC(C)=O)[C@@H]1C` [Rifaximin] the figure was 4.07. On to `CNC(=O)c1ccccc1Sc1ccc2c(/C=C/c3ccccn3)n[nH]c2c1` [Axitinib], for which the “excitability to 1-s acoustic pulses” value came out at 1.46. In the case of `NC(=O)N1c2ccccc2C=Cc2ccccc21` [Carbamazepine], the “excitability to 1-s acoustic pulses” value is -0.497.

Take `CCOC(=O)c1ncn2c1CN(C)C(=O)c1cc(F)ccc1-2` [Flumazenil]: the “excitability to 1-s acoustic pulses” value is 2.56. With `C[C@H]1O[C@H](O[C@H]2[C@H](O)[C@@H](O)[C@@H](O[C@H]3[C@H](O)[C@@H](O)C(O)O[C@@H]3CO)O[C@@H]2CO)[C@H](O)[C@@H](O)[C@@H]1N[C@H]1C=C(CO)[C@@H](O)[C@H](O)[C@H]1O` (stereo not given in full) [Acarbose] the figure was -4.01; with `CCOC(=O)C1=C(COCCN)NC(C)=C(C(=O)OC)C1c1ccccc1Cl` (stereo not given) [Amlodipine besylate], -1.57. As for `CCN(Cc1ccncc1)C(=O)C(CO)c1ccccc1` (stereo not given) [Tropicamide], the “excitability to 1-s acoustic pulses” value turned out to be 0.232. Consider `CCCCC1=NC2(CCCC2)C(=O)N1Cc1ccc(-c2ccccc2-c2nnn[nH]2)cc1` [Irbesartan], for which the “excitability to 1-s acoustic pulses” value was -3.79. `Cc1ccc(-c2cc(C(F)(F)F)nn2-c2ccc(S(N)(=O)=O)cc2)cc1` [Celecoxib]: the “excitability to 1-s acoustic pulses” value turned out to be 6.46. With `COc1ccc(-c2ccc3cc(C(=O)O)ccc3c2)cc1C12CC3CC(CC(C3)C1)C2` [Adapalene] the figure was -0.119; with `C#CCN[C@@H]1CCc2ccccc21` [Rasagiline mesylate], -3.66. For `CCc1c2c(nc3ccc(OC(=O)N4CCC(N5CCCCC5)CC4)cc13)-c1cc3c(c(=O)n1C2)COC(=O)[C@]3(O)CC`, the “excitability to 1-s acoustic pulses” value amounted to 6.46. In the case of `COc1ccc(C[C@@H](C)NC[C@H](O)c2ccc(O)c(NC=O)c2)cc1` [Arformoterol tartrate], the “excitability to 1-s acoustic pulses” value was found to be 5.34. For the compound `COC(c1ccccc1)(c1ccccc1)[C@H](Oc1nc(C)cc(C)n1)C(=O)O` [Ambrisentan], the “excitability to 1-s acoustic pulses” value was -1.87. Under `CN(CCOc1ccc(NS(C)(=O)=O)cc1)CCc1ccc(NS(C)(=O)=O)cc1` [Dofetilide] stands 4.42. `CN1CCN2c3ncccc3Cc3ccccc3C2C1` (stereo not given) [Mirtazapine]: the “excitability to 1-s acoustic pulses” value was 0.878. For the compound `Nc1ccn([C@@H]2O[C@H](CO)[C@@H](O)C2(F)F)c(=O)n1` [Gemcitabine hydrochloride], the “excitability to 1-s acoustic pulses” value was -1.2. Turning to `COc1cc2ncnc(Nc3ccc(F)c(Cl)c3)c2cc1OCCCN1CCOCC1` [Iressa], the “excitability to 1-s acoustic pulses” value turned out to be 18. Consider `COc1cc(Nc2c(C#N)cnc3cc(OCCCN4CCN(C)CC4)c(OC)cc23)c(Cl)cc1Cl` [Bosutinib], for which the “excitability to 1-s acoustic pulses” value was found to be 6.48. As for `Nc1cccc2c1CN(C1CCC(=O)NC1=O)C2=O` (stereo not given) [Lenalidomide], the “excitability to 1-s acoustic pulses” value was -2.77. In the case of `CC(=O)Oc1cc2c(s1)CCN(C(C(=O)C1CC1)c1ccccc1F)C2` (stereo not given) [Prasugrel], the “excitability to 1-s acoustic pulses” value amounted to 5.57. Turning to `C[C@]12CCC(=O)C=C1CC[C@@H]1[C@@H]2[C@@H](O)C[C@@]2(C)[C@H]1CC[C@]2(O)C(=O)CO` [Hydrocortisone], the “excitability to 1-s acoustic pulses” value was 1.67.

As for `CCCc1nn(C)c2c(=O)[nH]c(-c3cc(S(=O)(=O)N4CCN(C)CC4)ccc3OCC)nc12` [Sildenafil citrate], the “excitability to 1-s acoustic pulses” value worked out at 4.02. With `CC(=O)NC[C@H]1CN(c2ccc(N3CCOCC3)c(F)c2)C(=O)O1` [Linezolid] the figure was 7.52; with `OCCN1C[C@H](O)[C@@H](O)[C@H](O)[C@H]1CO` [Miglitol], 5.41; with `Cc1ccccc1C(=O)Nc1ccc(C(=O)N2CCCC(O)c3cc(Cl)ccc32)c(C)c1` (stereo not given) [Tolvaptan], 6.31. Consider `COc1cc2nc(N3CCN(C(=O)C4COc5ccccc5O4)CC3)nc(N)c2cc1OC` (stereo not given) [Doxazosin mesylate], for which the “excitability to 1-s acoustic pulses” value amounted to 20.8.
